Inconclusive results are not listed. The source made the active and inactive calls. Calls follow the shape of the dose curve; as a rule, active = well fitted curve in the direction sought with a large enough effect; inconclusive = small, poorly fitted or top-dose-only effect, or another doubt; inactive = no such curve, though single readings can be large; an effect the other way counts as inactive or inconclusive.
Experiments:
[1] = Cellular Toxicity (caspase-3) SK-N-SH (AID 661);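 also: 0% = DMSO basal and 100% = 10 µM staurosporine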
Method in brief: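 Caspase 3/7 activation is measured as a luminescence increase from aminoluciferin released by substrate cleavage in SK-N-SH cells after 16 hr compound treatment; values are AC50 from concentration-response curves.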

[2] = Cellular Toxicity (caspase-3) H-4-II-E (AID 663); conditions: H-4-II-E rat hepatoma, scaled: DMSO 0%, 100 µM tamoxifen 100%; at 92.2 µM (top of the series);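 also: cells exposed to compound for 16 hr before readout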
Method in brief: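 Rat hepatoma H-4-II-E cells (1500/well) plated 5 hr, then exposed to compound titrations for 16 hr at 37 °C. Caspase-Glo 3/7 luminescence read after 20 min at RT; data normalized to DMSO and 100 uM tamoxifen, AC50 from Hill fits.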

[3] = Cellular Toxicity (caspase-3) Hek293 (AID 664); conditions: HEK293 caspase-3 activation, DMSO = 0%, 100 µM tamoxifen = 100%; at 92.2 µM (top of the series);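 also: cells exposed to compound for 16 h at 37 °C before readout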
Method in brief: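 Activation of caspase-3/7 is measured as increased luminescence from cleaved peptide-aminoluciferin substrate in HEK293 cells treated 16 hours at 37 °C. AC50 values come from Hill-equation fits of concentration-response data.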

[4] = Cellular Toxicity (caspase-3) N2a (AID 665);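 also: compound exposure lasted 16 h at 37 °C before readout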
Method in brief: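 Plated mouse neuroblastoma N2a cells received titrated compounds for 16 h in complete medium. Caspase activity was then detected with a peptide-aminoluciferin luminescent reagent.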

[5] = Cellular Toxicity (caspase-3) NIH 3T3 (AID 666);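 also: 0% = DMSO basal and 100% = 100 µM tamoxifen stimulation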
Method in brief: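 Concentration-response qHTS in NIH 3T3 mouse fibroblasts scores caspase-3/7 activation as rising luminescence after 16 hr compound exposure. Signals are scaled between DMSO-only and 100 uM tamoxifen.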

[6] = Cellular Toxicity (caspase-3) Renal Proximal Tubule (AID 667); conditions: Potency: caspase-3 activation;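 also: cells exposed to compound for 16 hours at 37 °C before detection; 0% = DMSO basal and 100% = 10 µM staurosporine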
Method in brief: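 Caspase-Glo 3/7 read-out, rat primary kidney proximal tubule cells. Compound exposure 16 h, 37 °C; detection after 1 h at RT. Activity scaled to DMSO and 10 uM staurosporine.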

[7] = biological target: Cytochrome P450 3A4 (Homo sapiens) (UniProt P08684); assay: qHTS Assay for Inhibitors and Substrates of Cytochrome P450 3A4 (AID 884); also: % is scaled to controls: 0 for no effect and ±100 for the full control effect; nearly all actives have a fitted effect of over 50% in size
Method in brief: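 20 nM human CYP3A4 with 25 uM Luciferin-PPXE (at KM) in 200 mM KPO4, preincubated 10 min with compound; NADPH regeneration started a 60 min RT reaction. Luciferin detected by luminescence, normalized to 57 uM ketoconazole as full inhibition.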

[8] = Cell Viability - LYMP2-001 (AID 921);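 also: cells exposed to compound for 24 h at 37 °C; 0% = DMSO only and full inhibition = tetraoctylammonium bromide control wells; nearly all actives have a fitted effect of over 70% in size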
Method in brief: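 A lymphoblastoid cell line of human origin was treated with library compounds across a concentration series for 24 hours, and viable cell number was estimated from ATP-driven luciferase light output. Hill modeling gave AC50.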

[9] = MultiTox-Fluor Cytotoxicity Assay - LYMP1-001 - Dead Cells (AID 946)
Method in brief: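 Cytotoxicity as increased dead-cell protease fluorescence (bis-AAF-R110, 485/520 nm), read 60 min after MultiTox-Fluor reagent. Human lymphoblastoid line exposed 16 h; Hill-fitted AC50, with DMSO as 0% and 15 uM tetraoctylammonium bromide as 100%.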

[10] = MultiTox-Fluor Cytotoxicity Assay - LYMP1-001 - Live Cells (AID 947);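 also: 0% = DMSO only and full inhibition = tetraoctylammonium bromide control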
[11] = Cell Viability - LYMP1-002 - Assay at 16 hr (AID 948);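 also: 0% = DMSO alone and full effect = 92 µM tetraoctylammonium bromide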
Method in brief: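 In this qHTS, lymphoblastoid LYMP1-002 cells (human) receive compounds for 16 hr at 37 C. Viability is taken from CellTiter-Glo ATP luminescence, and AC50 derives from standard Hill fits.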

[12] = MultiTox-Fluor Cytotoxicity Assay - LYMP1-002 - Live Cells (AID 955); also: % is scaled to controls: 0 for no effect and ±100 for the full control effect
Method in brief: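 Cytotoxicity in the human lymphoblastoid line LYMP1-002 is measured as loss of live-cell protease activity after 16 h treatment in complete culture medium. AC50 is derived from Hill-equation fits of qHTS concentration-response data.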

[13] = MultiTox-Fluor Cytotoxicity Assay - LYMP1-003 - Dead Cells (AID 961); also: nearly all actives have a fitted effect of over 70% in size
Method in brief: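 Dead-cell protease release, detected as bis-AAF-R110 fluorescence at 485/520 nm, was measured in LYMP1-003 cells after 16 h compound treatment at 37 C. AC50 values came from Hill-modeled qHTS curves normalized to DMSO (0%) and 15 uM tetraoctylammonium bromide (100%).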

[14] = MultiTox-Fluor Cytotoxicity Assay - LYMP1-003 - Live Cells (AID 962);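 also: 0% = DMSO only and full loss = 92 µM tetraoctylammonium bromide; cytotoxic hits lower the live-cell protease signal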
Method in brief: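 Cells plated at 2500 per well and incubated 5 hr; compounds added and incubated 16 hr at 37 C; MultiTox-Fluor reagent added for 60 min at room temperature; fluorescence of liberated AFC measured at 405/510 nm.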

[15] = Cell Viability - LYMP1-003 - Assay at 24 hr (AID 963);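 also: plate controls were DMSO only for no effect and tetraoctylammonium bromide positive control for full effect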
Method in brief: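 Acute toxicity in LYMP1-003 lymphoblastoid cells: 24 hr compound treatment at 37 C, ATP measured with CellTiter-Glo after 30 min at room temperature. AC50 derived by fitting the Hill equation to qHTS titrations.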

[16] = Cell Viability - LYMP1-003 - Assay at 40 hr (AID 964); also: % is scaled to controls: 0 for no effect and ±100 for the full control effect; nearly all actives have a fitted effect of over 60% in size
Method in brief: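 This qHTS cytotoxicity screen treats human lymphoblastoid cells (LYMP1-003) with compounds for 40 hr and quantifies cellular ATP via luciferase luminescence.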

[17] = Cell Viability - LYMP2-003 (AID 965);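 also: cells exposed to compounds for 24 h before reading; 0% = DMSO only and full effect = 92 µM tetraoctylammonium bromide; nearly all actives have a fitted effect of over 50% in size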
Method in brief: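 qHTS, human lymphoblastoid line, 2500 cells/well, complete medium. 24 h drug, 37 C. ATP-based luminescent readout; Hill-fit AC50.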

[18] = MultiTox-Fluor Cytotoxicity Assay - LYMP1-002 - Dead Cells (AID 960); also: nearly all actives have a fitted effect of over 60% in size
Method in brief: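 Acute cytotoxicity in a human lymphoblastoid line is scored as rising dead-cell protease signal after 16 hr exposure at 37 C, measured fluorometrically (485/520).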

[19] = biological target: Cytochrome P450 3A4 (Homo sapiens) (UniProt P08684); assay: qHTS Assay for Activators of Cytochrome P450 3A4 (AID 885); also: nearly all actives have a fitted effect of over 65% in size
Method in brief: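 Signal was normalized against complete inhibition by 57 uM ketoconazole. The reaction used 20nM CYP3A4 with 25uM Luciferin-PPXE, 10-min compound preincubation and a 60-min NADPH-supported step at RT.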

Cytochrome P450 3A4 (Homo sapiens), sequence (P08684 whole entry, looked up): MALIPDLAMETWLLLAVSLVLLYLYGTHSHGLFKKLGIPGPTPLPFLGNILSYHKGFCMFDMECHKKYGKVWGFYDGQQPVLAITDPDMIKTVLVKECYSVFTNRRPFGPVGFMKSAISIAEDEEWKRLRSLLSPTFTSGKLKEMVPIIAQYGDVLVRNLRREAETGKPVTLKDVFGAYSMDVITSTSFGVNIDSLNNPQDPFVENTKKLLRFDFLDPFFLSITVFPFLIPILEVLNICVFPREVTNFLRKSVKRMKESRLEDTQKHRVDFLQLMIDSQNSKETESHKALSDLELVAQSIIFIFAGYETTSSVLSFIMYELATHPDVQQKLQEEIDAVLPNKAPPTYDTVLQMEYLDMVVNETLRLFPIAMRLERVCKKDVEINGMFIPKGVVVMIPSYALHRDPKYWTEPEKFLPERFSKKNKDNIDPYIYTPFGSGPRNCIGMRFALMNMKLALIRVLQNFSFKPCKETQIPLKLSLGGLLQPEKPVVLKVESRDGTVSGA

Cc1ccc(Br)cc1
inactive: outcome [1] | caspase-3 activation [2] 0.265% | caspase-3 activation [3] 0.98% | outcome [4] | outcome [5] | Potency [6] | Potency [7] | Potency [8] | outcome [9] | outcome [10] | outcome [11] | outcome [12] | Potency [13] | Potency [14] | Potency [15] | Potency [16] | Potency [17]

O=[N+]([O-])c1c(Cl)cc(Cl)cc1Cl
inactive: outcome [1] | caspase-3 activation [2] 0.356% | caspase-3 activation [3] -0.873% | outcome [4] | outcome [5] | Potency [6] | Potency [7] | Potency [8] | outcome [9] | outcome [10] | outcome [11] | outcome [12] | Potency [13] | Potency [14] | Potency [15] | Potency [16] | Potency [17]

Nc1cccc(C(F)(F)F)c1
inactive: outcome [1] | caspase-3 activation [2] -0.107% | caspase-3 activation [3] 2.75% | outcome [4] | outcome [5] | Potency [6] | Potency [7] | Potency [8] | outcome [9] | outcome [10] | outcome [11] | outcome [12] | outcome [18] | Potency [13] | Potency [15] | Potency [16] | Potency [17]

OCCO
inactive: outcome [1] | caspase-3 activation [2] -0.0515% | caspase-3 activation [3] 0.819% | outcome [4] | outcome [5] | Potency [6] | Potency [7] | Potency [8] | outcome [9] | outcome [11] | outcome [12] | outcome [18] | Potency [13] | Potency [14] | Potency [15] | Potency [17]

Cc1ccc(N(C)C)cc1
inactive: outcome [1] | caspase-3 activation [3] -0.882% | outcome [4] | outcome [5] | Potency [6] | Potency [7] | Potency [8] | outcome [9] | outcome [10] | outcome [11] | outcome [12] | outcome [18] | Potency [13] | Potency [15] | Potency [16] | Potency [17]

CN(C)c1cccc(O)c1
inactive: outcome [1] | caspase-3 activation [3] 0.706% | outcome [4] | outcome [5] | Potency [6] | Potency [7] | Potency [8] | outcome [9] | outcome [10] | outcome [12] | outcome [18] | Potency [13] | Potency [14] | Potency [15] | Potency [16] | Potency [17]

CCC(O)C(C)(C)C (configuration not stated)
inactive: outcome [1] | caspase-3 activation [2] -0.43% | caspase-3 activation [3] 1.79% | outcome [4] | outcome [5] | Potency [6] | Potency [7] | Potency [8] | outcome [9] | outcome [10] | outcome [11] | outcome [12] | outcome [18] | Potency [13] | Potency [14] | Potency [15] | Potency [16] | Potency [17]

O=C(O)CCSSCCC(=O)O
inactive: outcome [1] | caspase-3 activation [2] -0.00623% | caspase-3 activation [3] -0.885% | outcome [4] | outcome [5] | Potency [6] | Potency [7] | Potency [8] | outcome [9] | outcome [10] | outcome [11] | outcome [12] | outcome [18] | Potency [13] | Potency [14] | Potency [15] | Potency [16] | Potency [17]

Nc1cccc(N)c1
inactive: outcome [1] | caspase-3 activation [3] -1.72% | outcome [4] | outcome [5] | Potency [6] | outcome [19] | Potency [8] | outcome [9] | outcome [10] | outcome [11] | outcome [12] | outcome [18] | Potency [13] | Potency [14] | Potency [15] | Potency [16] | Potency [17]

COC(=O)CC#N
inactive: outcome [1] | caspase-3 activation [2] 1.64% | caspase-3 activation [3] 0.82% | outcome [4] | outcome [5] | Potency [6] | Potency [7] | Potency [8] | outcome [9] | outcome [10] | outcome [11] | outcome [12] | outcome [18] | Potency [13] | Potency [14] | Potency [15] | Potency [16] | Potency [17]

COc1ccc(N=[N+]([O-])c2ccc(OC)cc2)cc1
inactive: outcome [1] | caspase-3 activation [2] -3.45% | caspase-3 activation [3] -8.4% | outcome [4] | Potency [6] | Potency [7] | Potency [8] | outcome [9] | outcome [11] | Potency [13] | Potency [14] | Potency [15] | Potency [16] | Potency [17]

COC(=O)c1ccccc1
inactive: outcome [1] | caspase-3 activation [3] -1.66% | outcome [4] | outcome [5] | Potency [6] | Potency [7] | Potency [8] | outcome [9] | outcome [10] | outcome [11] | outcome [12] | Potency [13] | Potency [14] | Potency [15] | Potency [17]

Cc1ccccc1C=O
inactive: outcome [1] | caspase-3 activation [2] 0.931% | caspase-3 activation [3] 1.08% | outcome [4] | outcome [5] | Potency [6] | Potency [7] | Potency [8] | outcome [9] | outcome [10] | outcome [11] | outcome [18] | Potency [13] | Potency [14] | Potency [15]

ON=C1CCCCC1
inactive: outcome [1] | caspase-3 activation [2] 1.35% | caspase-3 activation [3] 2.27% | outcome [4] | outcome [5] | Potency [6] | Potency [7] | Potency [8] | outcome [9] | outcome [10] | outcome [12] | outcome [18] | Potency [13] | Potency [14] | Potency [15] | Potency [16] | Potency [17]

c1ccc2c(c1)ccc1ncccc12
inactive: outcome [1] | caspase-3 activation [2] 0.297% | caspase-3 activation [3] 1.59% | outcome [4] | outcome [5] | Potency [6] | Potency [8] | outcome [9] | outcome [10] | outcome [11] | Potency [13] | Potency [14] | Potency [15] | Potency [16] | Potency [17]

CCC(C)(C)C(=O)O
inactive: outcome [1] | caspase-3 activation [2] 1.75% | caspase-3 activation [3] 1.52% | outcome [4] | outcome [5] | Potency [6] | Potency [7] | Potency [8] | outcome [9] | outcome [10] | outcome [11] | outcome [12] | outcome [18] | Potency [13] | Potency [14] | Potency [15] | Potency [16] | Potency [17]

CC1CCC2CC1C2(C)C (configuration not stated)
inactive: outcome [1] | caspase-3 activation [3] -2.62% | outcome [4] | outcome [5] | Potency [6] | Potency [7] | outcome [9] | outcome [10] | outcome [11] | outcome [12] | outcome [18] | Potency [13] | Potency [14] | Potency [15] | Potency [16] | Potency [17]

Nc1ccc([N+](=O)[O-])c(N)c1
inactive: outcome [1] | caspase-3 activation [2] -0.185% | caspase-3 activation [3] -0.316% | outcome [4] | outcome [5] | Potency [6] | Potency [7] | Potency [8] | outcome [9] | outcome [10] | outcome [12] | outcome [18] | Potency [13] | Potency [14] | Potency [15] | Potency [16] | Potency [17]
